Results: PubChem BioAssay AID1159580 (chemical genetic matrix, 2015)
Screen size: about 5,500 compounds; about 2,000 (36%) were called active. Not shown: some 18% with an inconclusive outcome. No stated cut-off is given here; in the data, active means normalized growth mostly below about 0.91 (no sharp cut-off); inconclusive means no clear call, values can overlap the other calls; inactive means mostly above about 0.92. The list shows a part of the results.

Test: chemical genetic growth profiling, strain panel (AID 1159580);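 further: tested at 20 µM; growth read once vehicle control cultures reached saturation at 30 °C; 1 = growth at the plate median or of vehicle wells; lower values mean less growth of the strain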
Conditions: growth OD

Measured: normalized growth

CN1CCCN=C1COC(=O)C(O)(c1ccccc1)C1CCCCC1 (configuration not stated)
inactive: S. cerevisiae deletion strains, locus YJR075W, strain HOC1, hits give low values 0.993 | S. cerevisiae deletion strains, locus YKL009W, strain mrt4, hits give low values 0.999 | S. cerevisiae deletion strains, locus YKL068W, hits give low values 0.989 | S. cerevisiae deletion strains, locus YKL085W, strain MDH1 (second series), hits give low values 1 | S. cerevisiae deletion strains, locus YKL085W, strain MDH1, hits give low values 1 | S. cerevisiae deletion strains, locus YKL160W, strain elf1, hits give low values 0.998 | S. cerevisiae deletion strains, locus YKL190W, strain CNB1, hits give low values 0.997 | S. cerevisiae deletion strains, locus YKR001C, strain vps1, hits give low values 0.975 | S. cerevisiae deletion strains, locus YKR026C, strain gcn3, hits give low values 0.997 | S. cerevisiae deletion strains, locus YKR091W, strain srl3, hits give low values 1 | S. cerevisiae deletion strains, locus YLL001W, strain dnm1, hits give low values 0.989 | S. cerevisiae deletion strains, locus YLL026W, hits give low values 0.991 | S. cerevisiae deletion strains, locus YLL041C, strain sdh2, hits give low values 0.998 | S. cerevisiae deletion strains, locus YLR027C, strain aat2, hits give low values 0.993 | S. cerevisiae deletion strains, locus YLR039C, strain RIC1, hits give low values 1.02 | S. cerevisiae deletion strains, locus YLR058C, strain SHM2, hits give low values 1.01 | S. cerevisiae deletion strains, locus YLR102C, strain apc9, hits give low values 0.993 | S. cerevisiae deletion strains, locus YLR113W, strain HOG1, hits give low values 1.01 | S. cerevisiae deletion strains, locus YLR221C, strain rsa3, hits give low values 0.992 | S. cerevisiae deletion strains, locus YLR258W, strain gsy2, hits give low values 1 | S. cerevisiae deletion strains, locus YLR262C, strain YPT6 (second series), hits give low values 0.988 | S. cerevisiae deletion strains, locus YLR262C, strain YPT6, hits give low values 1.02 | S. cerevisiae deletion strains, locus YLR268W, strain sec22, hits give low values 0.971 | S. cerevisiae deletion strains, locus YLR320W, strain mms22, hits give low values 1.01 | S. cerevisiae deletion strains, locus YLR330W, strain CHS5, hits give low values 1.01 | S. cerevisiae deletion strains, locus YLR342W, strain FKS1 (second series), hits give low values 1.02 | S. cerevisiae deletion strains, locus YLR342W, strain FKS1, hits give low values 1 | S. cerevisiae deletion strains, locus YLR357W, strain rsc2, hits give low values 0.976 | S. cerevisiae deletion strains, locus YLR370C, strain arc18, hits give low values 0.992 | S. cerevisiae deletion strains, locus YLR371W, strain rom2, hits give low values 0.993 | S. cerevisiae deletion strains, locus YLR384C, strain iki3, hits give low values 0.982 | S. cerevisiae deletion strains, locus YLR418C, strain cdc73, hits give low values 0.973 | S. cerevisiae deletion strains, locus YML016C, strain PPZ1, hits give low values 1.01 | S. cerevisiae deletion strains, locus YML032C, strain rad52, hits give low values 0.979 | S. cerevisiae deletion strains, locus YML120C, strain ndi1, hits give low values 1 | S. cerevisiae deletion strains, locus YML124C, strain tub3, hits give low values 0.992 | S. cerevisiae deletion strains, locus YMR058W, strain fet3, hits give low values 0.95 | S. cerevisiae deletion strains, locus YMR078C, strain ctf18, hits give low values 0.992 | S. cerevisiae deletion strains, locus YMR125W, strain sto1, hits give low values 0.992 | S. cerevisiae deletion strains, locus YMR129W, hits give low values 0.995 | S. cerevisiae deletion strains, locus YMR205C, strain PFK2, hits give low values 0.993 | S. cerevisiae deletion strains, locus YMR223W, strain ubp8, hits give low values 1 | S. cerevisiae deletion strains, locus YMR231W, strain pep5, hits give low values 0.99 | S. cerevisiae deletion strains, locus YMR263W, strain SAP30, hits give low values 1.01 | S. cerevisiae deletion strains, locus YMR307W, strain GAS1, hits give low values 1.03 | S. cerevisiae deletion strains, locus YNL067W, strain RPL9B, hits give low values 0.992 | S. cerevisiae deletion strains, locus YNL071W, strain lat1, hits give low values 0.994 | S. cerevisiae deletion strains, locus YNL128W, strain TEP1, hits give low values 1.01 | S. cerevisiae deletion strains, locus YNL153C, strain GIM3, hits give low values 1 | S. cerevisiae deletion strains, locus YNL183C, strain NPR1, hits give low values 0.947 | S. cerevisiae deletion strains, locus YNL209W, strain ssb2, hits give low values 0.99 | S. cerevisiae deletion strains, locus YNL233W, strain BNI4, hits give low values 0.998 | S. cerevisiae deletion strains, locus YNL248C, strain rpa49, hits give low values 0.993 | S. cerevisiae deletion strains, locus YNL250W, strain rad50, hits give low values 0.988 | S. cerevisiae deletion strains, locus YNL271C, strain bni1, hits give low values 0.987 | S. cerevisiae deletion strains, locus YNL298W, strain CLA4, hits give low values 0.994 | S. cerevisiae deletion strains, locus YNL307C, strain MCK1, hits give low values 0.981 | S. cerevisiae deletion strains, locus YNL322C, strain KRE1 (second series), hits give low values 1 | S. cerevisiae deletion strains, locus YNL322C, strain KRE1, hits give low values 1 | S. cerevisiae deletion strains, locus YNR049C, strain mso1, hits give low values 0.994 | S. cerevisiae deletion strains, locus YNR052C, strain pop2, hits give low values 0.999 | S. cerevisiae deletion strains, locus YOL006C, strain TOP1, hits give low values 1.04 | S. cerevisiae deletion strains, locus YOL012C, strain htz1 0.733 | S. cerevisiae deletion strains, locus YOL147C, strain pex11, hits give low values 0.99 | S. cerevisiae deletion strains, locus YOR001W, strain rrp6, hits give low values 1.01 | S. cerevisiae deletion strains, locus YOR061W, strain CKA2, hits give low values 1.01 | S. cerevisiae deletion strains, locus YOR069W, strain VPS5, hits give low values 1.01 | S. cerevisiae deletion strains, locus YOR070C, strain gyp1, hits give low values 1.01 | S. cerevisiae deletion strains, locus YOR080W, strain dia2, hits give low values 0.996 | S. cerevisiae deletion strains, locus YOR083W, strain WHI5, hits give low values 0.995 | S. cerevisiae deletion strains, locus YOR106W, strain vam3, hits give low values 1.01 | S. cerevisiae deletion strains, locus YOR136W, strain idh2, hits give low values 0.991 | S. cerevisiae deletion strains, locus YOR144C, strain elg1, hits give low values 0.991 | S. cerevisiae deletion strains, locus YOR184W, strain ser1, hits give low values 1 | S. cerevisiae deletion strains, locus YOR231W, strain MKK1, hits give low values 1 | S. cerevisiae deletion strains, locus YOR265W, strain rbl2, hits give low values 0.984 | S. cerevisiae deletion strains, locus YOR270C, strain vph1, hits give low values 1.02 | S. cerevisiae deletion strains, locus YOR290C, strain snf2, hits give low values 1.02 | S. cerevisiae deletion strains, locus YOR316C, strain cot1, hits give low values 1 | S. cerevisiae deletion strains, locus YPL051W, strain arl3, hits give low values 0.997 | S. cerevisiae deletion strains, locus YPL055C, strain LGE1, hits give low values 0.998 | S. cerevisiae deletion strains, locus YPL078C, strain atp4, hits give low values 0.998 | S. cerevisiae deletion strains, locus YPL106C, strain sse1, hits give low values 0.989 | S. cerevisiae deletion strains, locus YPL240C, strain hsp82, hits give low values 0.991 | S. cerevisiae deletion strains, locus YPL241C, strain CIN2, hits give low values 1.01 | S. cerevisiae deletion strains, locus YPL256C, strain CLN2, hits give low values 0.992 | S. cerevisiae deletion strains, locus YPR119W, strain clb2, hits give low values 0.993 | S. cerevisiae deletion strains, locus YPR141C, strain kar3, hits give low values 0.994 | S. cerevisiae deletion strains, locus YPR163C, strain tif3, hits give low values 0.991 | S. cerevisiae deletion strains, locus YPR167C, strain met16, hits give low values 0.987 | S. cerevisiae deletion strains, strain wtn01, hits give low values 0.966 | S. cerevisiae strains, strain wild type, hits give low values 1
